Results taken from the supplement of paper PMC10849652.
The full data set covers some 7,900 targets. This sample favours those with a hit. About 0.6% of all pairs of compound and target were hits. Values without a mark were called inactive.

Chain of UniProt Q9Y5K3 (Q9Y5K3 whole entry, looked up): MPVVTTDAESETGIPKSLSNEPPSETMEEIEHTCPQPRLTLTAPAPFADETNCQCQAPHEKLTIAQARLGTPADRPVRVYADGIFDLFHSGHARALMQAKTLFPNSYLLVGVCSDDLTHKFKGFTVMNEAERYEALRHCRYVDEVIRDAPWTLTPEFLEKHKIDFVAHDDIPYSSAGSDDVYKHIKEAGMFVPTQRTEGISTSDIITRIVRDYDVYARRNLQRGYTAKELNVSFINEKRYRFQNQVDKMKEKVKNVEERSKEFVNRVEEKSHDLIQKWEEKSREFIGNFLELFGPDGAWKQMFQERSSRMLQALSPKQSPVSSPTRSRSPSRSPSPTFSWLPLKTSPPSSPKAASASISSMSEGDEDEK
Chain of UniProt Q8TAP8 (Q8TAP8 whole entry, looked up): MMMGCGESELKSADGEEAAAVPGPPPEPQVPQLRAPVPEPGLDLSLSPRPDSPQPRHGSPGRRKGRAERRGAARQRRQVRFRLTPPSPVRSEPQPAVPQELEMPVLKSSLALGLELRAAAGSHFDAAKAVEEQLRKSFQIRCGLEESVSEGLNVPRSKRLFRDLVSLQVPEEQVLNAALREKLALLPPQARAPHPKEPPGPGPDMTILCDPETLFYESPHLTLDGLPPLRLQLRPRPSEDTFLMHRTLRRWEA
Chain of UniProt Q8N5Y8 (Q8N5Y8 whole entry, looked up): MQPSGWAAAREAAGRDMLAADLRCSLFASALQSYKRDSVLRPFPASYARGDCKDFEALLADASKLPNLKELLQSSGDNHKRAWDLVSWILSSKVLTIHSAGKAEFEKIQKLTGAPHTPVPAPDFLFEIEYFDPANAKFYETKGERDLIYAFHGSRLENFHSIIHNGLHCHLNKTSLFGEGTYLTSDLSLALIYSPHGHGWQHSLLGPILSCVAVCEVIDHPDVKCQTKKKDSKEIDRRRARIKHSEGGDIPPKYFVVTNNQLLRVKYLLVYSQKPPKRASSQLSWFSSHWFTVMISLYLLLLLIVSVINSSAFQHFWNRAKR
Chain of UniProt Q14997 (Q14997 whole entry, looked up): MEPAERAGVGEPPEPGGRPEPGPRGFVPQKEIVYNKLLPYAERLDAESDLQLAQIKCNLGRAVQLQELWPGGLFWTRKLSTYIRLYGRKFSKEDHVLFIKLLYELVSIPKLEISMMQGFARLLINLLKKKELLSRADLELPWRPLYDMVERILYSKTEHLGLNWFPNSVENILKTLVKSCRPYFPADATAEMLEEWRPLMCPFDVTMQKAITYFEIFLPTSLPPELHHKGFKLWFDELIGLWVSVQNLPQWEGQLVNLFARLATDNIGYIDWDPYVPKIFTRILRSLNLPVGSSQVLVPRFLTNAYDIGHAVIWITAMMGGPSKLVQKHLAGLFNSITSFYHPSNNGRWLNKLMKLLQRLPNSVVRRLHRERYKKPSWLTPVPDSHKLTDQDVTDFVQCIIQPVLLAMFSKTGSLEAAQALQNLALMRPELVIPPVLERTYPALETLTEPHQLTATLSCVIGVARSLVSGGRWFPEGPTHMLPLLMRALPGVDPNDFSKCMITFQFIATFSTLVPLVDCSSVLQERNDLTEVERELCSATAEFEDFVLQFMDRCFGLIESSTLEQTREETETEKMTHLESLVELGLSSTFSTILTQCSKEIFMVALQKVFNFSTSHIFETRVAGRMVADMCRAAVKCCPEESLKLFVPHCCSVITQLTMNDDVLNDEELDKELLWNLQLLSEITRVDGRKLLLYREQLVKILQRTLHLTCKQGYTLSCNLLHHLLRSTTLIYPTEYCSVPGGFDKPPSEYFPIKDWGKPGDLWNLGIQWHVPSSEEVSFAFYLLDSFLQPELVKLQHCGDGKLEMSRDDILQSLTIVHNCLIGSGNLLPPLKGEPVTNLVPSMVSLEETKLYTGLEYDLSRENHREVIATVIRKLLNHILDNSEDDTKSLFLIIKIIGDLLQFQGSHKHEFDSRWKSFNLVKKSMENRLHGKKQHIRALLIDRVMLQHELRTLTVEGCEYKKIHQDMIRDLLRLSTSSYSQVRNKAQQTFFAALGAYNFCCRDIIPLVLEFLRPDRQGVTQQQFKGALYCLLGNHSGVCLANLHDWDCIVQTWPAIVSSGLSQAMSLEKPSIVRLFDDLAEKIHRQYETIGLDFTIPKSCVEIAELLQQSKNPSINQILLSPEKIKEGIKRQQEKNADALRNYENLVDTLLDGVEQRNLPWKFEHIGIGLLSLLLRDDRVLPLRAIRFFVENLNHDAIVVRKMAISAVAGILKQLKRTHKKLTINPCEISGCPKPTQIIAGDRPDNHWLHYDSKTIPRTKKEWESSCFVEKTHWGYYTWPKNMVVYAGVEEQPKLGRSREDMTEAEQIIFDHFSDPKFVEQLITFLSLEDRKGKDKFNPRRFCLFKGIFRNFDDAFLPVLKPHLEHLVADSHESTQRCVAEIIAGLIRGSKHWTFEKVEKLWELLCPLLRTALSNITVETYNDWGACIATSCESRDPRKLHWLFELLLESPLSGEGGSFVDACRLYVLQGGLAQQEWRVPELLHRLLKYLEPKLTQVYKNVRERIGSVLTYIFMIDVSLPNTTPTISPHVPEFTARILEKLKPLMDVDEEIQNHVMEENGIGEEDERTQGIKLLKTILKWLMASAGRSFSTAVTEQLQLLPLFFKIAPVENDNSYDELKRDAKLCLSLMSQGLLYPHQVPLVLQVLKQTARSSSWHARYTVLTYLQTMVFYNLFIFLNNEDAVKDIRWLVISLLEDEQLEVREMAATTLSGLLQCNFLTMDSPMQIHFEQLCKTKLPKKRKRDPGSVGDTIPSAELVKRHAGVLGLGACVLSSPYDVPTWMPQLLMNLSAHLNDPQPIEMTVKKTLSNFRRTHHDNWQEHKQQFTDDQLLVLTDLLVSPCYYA
Chain of UniProt Q16822 (Q16822 whole entry, looked up): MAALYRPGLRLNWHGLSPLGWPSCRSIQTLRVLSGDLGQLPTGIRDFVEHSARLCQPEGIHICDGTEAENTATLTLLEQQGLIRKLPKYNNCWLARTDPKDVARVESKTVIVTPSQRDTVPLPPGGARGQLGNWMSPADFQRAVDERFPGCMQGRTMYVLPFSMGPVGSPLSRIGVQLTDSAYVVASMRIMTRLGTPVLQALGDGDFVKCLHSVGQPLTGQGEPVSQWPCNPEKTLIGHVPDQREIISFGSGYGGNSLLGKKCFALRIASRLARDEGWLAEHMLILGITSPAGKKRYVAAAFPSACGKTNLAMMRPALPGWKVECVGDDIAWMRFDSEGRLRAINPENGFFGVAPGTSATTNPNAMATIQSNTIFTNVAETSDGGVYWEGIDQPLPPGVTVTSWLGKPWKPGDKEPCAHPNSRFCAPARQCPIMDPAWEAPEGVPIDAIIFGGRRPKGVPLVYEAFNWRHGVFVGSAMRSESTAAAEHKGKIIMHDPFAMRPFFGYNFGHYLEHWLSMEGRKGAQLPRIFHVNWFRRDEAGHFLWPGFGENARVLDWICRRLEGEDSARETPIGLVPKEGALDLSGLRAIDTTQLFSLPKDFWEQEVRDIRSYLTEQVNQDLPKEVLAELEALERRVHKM
Chain of UniProt P19174 (P19174 whole entry, looked up): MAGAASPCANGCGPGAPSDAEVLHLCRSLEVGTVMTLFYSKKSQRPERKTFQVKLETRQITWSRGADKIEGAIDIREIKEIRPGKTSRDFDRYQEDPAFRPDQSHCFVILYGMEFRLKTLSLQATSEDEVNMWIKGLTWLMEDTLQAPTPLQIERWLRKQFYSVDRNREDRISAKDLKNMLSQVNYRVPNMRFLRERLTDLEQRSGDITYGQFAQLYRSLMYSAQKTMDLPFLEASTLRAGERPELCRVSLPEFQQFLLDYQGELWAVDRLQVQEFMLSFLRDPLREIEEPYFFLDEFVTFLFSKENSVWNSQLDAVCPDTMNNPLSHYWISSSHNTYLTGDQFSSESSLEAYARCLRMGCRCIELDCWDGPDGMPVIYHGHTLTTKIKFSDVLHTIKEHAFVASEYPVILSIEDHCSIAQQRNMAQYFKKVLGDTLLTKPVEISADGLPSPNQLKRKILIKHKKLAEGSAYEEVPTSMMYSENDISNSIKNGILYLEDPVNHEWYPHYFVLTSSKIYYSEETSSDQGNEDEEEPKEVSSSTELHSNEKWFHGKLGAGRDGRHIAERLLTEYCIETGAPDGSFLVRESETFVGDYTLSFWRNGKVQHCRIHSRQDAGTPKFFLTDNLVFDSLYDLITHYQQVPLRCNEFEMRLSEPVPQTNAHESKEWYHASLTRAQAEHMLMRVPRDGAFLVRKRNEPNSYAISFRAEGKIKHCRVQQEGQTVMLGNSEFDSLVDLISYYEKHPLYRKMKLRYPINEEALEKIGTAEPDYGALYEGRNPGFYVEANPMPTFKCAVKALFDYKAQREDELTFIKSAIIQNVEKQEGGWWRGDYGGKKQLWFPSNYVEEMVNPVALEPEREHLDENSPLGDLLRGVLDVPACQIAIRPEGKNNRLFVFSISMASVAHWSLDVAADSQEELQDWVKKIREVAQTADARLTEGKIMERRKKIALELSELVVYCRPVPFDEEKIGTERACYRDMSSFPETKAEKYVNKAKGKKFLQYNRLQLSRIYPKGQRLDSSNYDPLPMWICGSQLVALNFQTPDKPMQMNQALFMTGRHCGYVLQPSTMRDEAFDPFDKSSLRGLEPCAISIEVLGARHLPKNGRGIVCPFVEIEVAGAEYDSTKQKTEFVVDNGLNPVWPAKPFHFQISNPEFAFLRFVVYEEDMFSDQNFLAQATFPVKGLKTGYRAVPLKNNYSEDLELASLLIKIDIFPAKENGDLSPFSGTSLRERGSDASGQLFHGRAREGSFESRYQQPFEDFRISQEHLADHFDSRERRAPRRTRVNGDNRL
Chain of UniProt O00625 (O00625 whole entry, looked up): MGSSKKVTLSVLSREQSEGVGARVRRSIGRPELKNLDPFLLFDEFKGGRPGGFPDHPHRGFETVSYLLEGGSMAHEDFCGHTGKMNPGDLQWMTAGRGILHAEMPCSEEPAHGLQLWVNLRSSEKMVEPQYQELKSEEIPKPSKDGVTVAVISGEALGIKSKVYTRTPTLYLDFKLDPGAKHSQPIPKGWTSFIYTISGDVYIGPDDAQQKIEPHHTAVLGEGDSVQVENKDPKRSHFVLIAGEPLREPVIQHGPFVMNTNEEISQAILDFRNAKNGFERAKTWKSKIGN

Each target was assayed with O=C(CCCCCCC(=O)Nc1ccccc1)NO [vorinostat] (assay: log2 fold change, soluble protein after heating vs DMSO (PISA); higher = thermal stabilisation; K562 cells, 10 uM, 30 min; active = over 0.2 and 3.5 SD of the protein, either way, in both replicates (recomputed)).
In short: (§1)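 Aliquots of K562 cells (2×10^6 cells/mL) treated with 10 μM compound for 30 min were heated for 3 min over 48°C-58°C. After pooling and extraction in PBS with 0.5% NP-40 at 4°C, soluble protein from a 21,000xg, 90 min spin was quantified by TMTpro 16plex LC-MS/MS with channel sums equalised. Thermal stability is expressed against control samples, from duplicates, as a log2 fold change.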
For PYGB (UniProt P11216), the log2 fold change was 0.063.
PRKCB isoform 2 (UniProt P05771) was tested, and the log2 fold change was 0.02.
For PCYT1B (UniProt Q9Y5K3), the log2 fold change was -0.038.
PRPSAP2 (UniProt O60256) showed a log2 fold change of 0.003.
POGLUT1 (UniProt Q8NBL1) showed a log2 fold change of 0.112.
PSMC2 (UniProt P35998) showed a log2 fold change of -0.018.
PDE4DIP isoform 4 (UniProt Q5VU43) showed a log2 fold change of -0.025.
For PCGF2 (UniProt P35227), the log2 fold change was -0.059.
Target POLR3K (UniProt Q9Y2Y1) has a log2 fold change of -0.003.
With PTTG1IP (UniProt P53801) the log2 fold change was -0.077.
PPP6R1 (UniProt Q9UPN7) showed a log2 fold change of 0.023.
For PIGG (UniProt Q5H8A4), the log2 fold change was -0.104.
With POLR2K (UniProt P53803) the log2 fold change was -0.156.
With PRKAR2B (UniProt P31323) the log2 fold change was 0.112.
PSME4 (UniProt Q14997) showed a log2 fold change of 0.127.
Target PPP1R35 (UniProt Q8TAP8) has a log2 fold change of -0.089.
PMPCA (UniProt Q10713) showed a log2 fold change of -0.016.
In the case of PPP1CA (UniProt P62136), the log2 fold change is reported as -0.023.
For PLSCR1 (UniProt O15162), the log2 fold change was -0.082.
PDS5A (UniProt Q29RF7) gave a log2 fold change of 0.062.
For PGGT1B (UniProt P53609), the log2 fold change was -0.046.
Work on PKN2 (UniProt Q16513) yielded a log2 fold change of 0.023.
Target PMM2 (UniProt O15305) has a log2 fold change of 0.007.
With PLCG1 isoform 2 (UniProt P19174) the log2 fold change was -0.003.
PISD (UniProt Q9UG56) showed a log2 fold change of 0.069.
PPIL2 (UniProt Q13356) gave a log2 fold change of 0.063.
PCK2 (UniProt Q16822) was tested, and the log2 fold change was 0.004.
Work on PSMC6 (UniProt P62333) yielded a log2 fold change of -0.005.
Work on PSMD8 (UniProt P48556) yielded a log2 fold change of 0.016.
With PPP2R5E (UniProt Q16537) the log2 fold change was 0.118.
For PRKCE (UniProt Q02156), the log2 fold change was 0.107.
For PIR (UniProt O00625), the log2 fold change was -0.625 (active).
PELO (UniProt Q9BRX2) gave a log2 fold change of 0.064.
With PTGFRN (UniProt Q9P2B2) the log2 fold change was -0.055.
PTGR2 (UniProt Q8N8N7) showed a log2 fold change of -0.149.
For QKI (UniProt Q96PU8), the log2 fold change was 0.06.
Work on PARP16 isoform 3 (UniProt Q8N5Y8) yielded a log2 fold change of 0.117.

Each target was assayed with O=C(CCCCCCNC(=O)c1cnc(N(c2ccccc2)c2ccccc2Cl)nc1)NO [citarinostat] in the same assay as above.
In short: as §1
For PYGB (UniProt P11216), the log2 fold change was 0.033.
With PRKCB isoform 2 (UniProt P05771) the log2 fold change was 0.041.
PCYT1B (UniProt Q9Y5K3) was tested, and the log2 fold change was 0.084.
PRPSAP2 (UniProt O60256) gave a log2 fold change of -0.02.
In the case of POGLUT1 (UniProt Q8NBL1), the log2 fold change is reported as -0.058.
PSMC2 (UniProt P35998) was tested, and the log2 fold change was -0.04.
PDE4DIP isoform 4 (UniProt Q5VU43) showed a log2 fold change of 0.018.
For PCGF2 (UniProt P35227), the log2 fold change was 0.134.
Target POLR3K (UniProt Q9Y2Y1) has a log2 fold change of -0.025.
For PTTG1IP (UniProt P53801), the log2 fold change was -0.017.
Target PPP6R1 (UniProt Q9UPN7) has a log2 fold change of 0.054.
Work on PIGG (UniProt Q5H8A4) yielded a log2 fold change of 0.052.
In the case of POLR2K (UniProt P53803), the log2 fold change is reported as 0.13.
Work on PRKAR2B (UniProt P31323) yielded a log2 fold change of 0.078.
In the case of PSME4 (UniProt Q14997), the log2 fold change is reported as 0.047.
Target PPP1R35 (UniProt Q8TAP8) has a log2 fold change of -0.058.
In the case of PMPCA (UniProt Q10713), the log2 fold change is reported as 0.017.
In the case of PPP1CA (UniProt P62136), the log2 fold change is reported as 0.034.
PLSCR1 (UniProt O15162) was tested, and the log2 fold change was 0.05.
In the case of PDS5A (UniProt Q29RF7), the log2 fold change is reported as 0.068.
With PGGT1B (UniProt P53609) the log2 fold change was 0.038.
Work on PKN2 (UniProt Q16513) yielded a log2 fold change of 0.073.
Target PMM2 (UniProt O15305) has a log2 fold change of 0.024.
PLCG1 isoform 2 (UniProt P19174) gave a log2 fold change of 0.059.
PISD (UniProt Q9UG56) showed a log2 fold change of 0.035.
PPIL2 (UniProt Q13356) was tested, and the log2 fold change was 0.065.
PCK2 (UniProt Q16822) was tested, and the log2 fold change was 0.013.
Target PSMC6 (UniProt P62333) has a log2 fold change of -0.048.
Work on PSMD8 (UniProt P48556) yielded a log2 fold change of -0.015.
With PPP2R5E (UniProt Q16537) the log2 fold change was 0.058.
Target PRKCE (UniProt Q02156) has a log2 fold change of -0.019.
PIR (UniProt O00625) gave a log2 fold change of -0.014.
With PELO (UniProt Q9BRX2) the log2 fold change was 0.009.
Target PTGFRN (UniProt Q9P2B2) has a log2 fold change of 0.021.
For PTGR2 (UniProt Q8N8N7), the log2 fold change was 0.009.
Target QKI (UniProt Q96PU8) has a log2 fold change of 0.026.
Work on PARP16 isoform 3 (UniProt Q8N5Y8) yielded a log2 fold change of 0.006.
